Bioassay records deposited in PubChem BioAssay by National Center for Advancing Translational Sciences (NCATS).
D2 ag-1: agonists of human D2 dopamine receptor (beta-arrestin). P14416. DiscoveRx PathHunter D2 beta-arrestin, luminescence, 90 min; 100% = 57 uM dopamine signal. activation, % (concentration not given with the values). actives 0.084% (n = 360,000). AID 624465; in the data active = activation above about 40%; inconclusive = between about 15% and that limit
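Agonist mode: compounds alone added to overnight-plated D2 PathHunter cells for 90 min at 37 C, with 57 uM final dopamine (EC100) defining full response. Beta-arrestin recruitment detected by chemiluminescent reagent, read after 1 h at ambient temperature.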
D2 PAM-1: positive allosteric modulators of human D2 dopamine receptor; DiscoveRx D2 beta-arrestin cells, luminescence, 90 min; 100% = 57 uM dopamine signal; potentiation, % (test concentration not listed); actives 0.23% (n = 360,000); in the data active = potentiation above about 50%; inconclusive = mostly about 30% to 49%
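PathHunter beta-arrestin assay in DiscoveRx D2 cells. Compounds were added with an EC20 of dopamine (50 nM final) for 90 min at 37 deg C. Luminescence was read 1 h after detection reagent, with 57 uM dopamine as the EC100 control.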
D2 antag: antagonizes the human D2 dopamine receptor; inhibition, % at 10 µM; P14416; actives 2% (n = 340,000); HEK293 TREx D2 cells, calcium flux, dopamine EC80; in the data active = inhibition above about 30%; inactive = below that, where a call was filed; note: 0% is about no effect
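In this primary screen, negative modulation is detected by tracking calcium flux after an EC80 dopamine challenge in inducible HEK293 T-REx D2 cells preexposed to test compound for 180 s.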
D2 PAM-2: positively modulates the human D2 dopamine receptor allosterically; P14416; HEK293 T-REx D2, calcium flux, EC20 dopamine potentiation; potentiation, % at 10 µM; actives 0.34% (n = 340,000);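 active = potentiation over 3 SD above the plate norm, cut at about 30% in these data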; note: 0% is about no effect
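Primary screen. Calcium kinetics in induced HEK293 T-REx D2 cells: compound pre-addition 180 s, EC20 dopamine, 180 s more.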
D2 ag-2: D2 dopamine receptor (human) agonism. P14416. HEK293 T-REx D2 cells, calcium flux agonist mode. activation, % at 2 µM. actives 0.53% (n = 340,000). AID 485358;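 active = activation over 3 SD above normal in the single-dose calcium agonist read, cut at about 30% in these data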; note: 0% is about no effect
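Tetracycline-induced HEK293 T-REx cells with force-coupled D2 receptor, plated overnight at 30 C, loaded with no-wash calcium dye. After a 10 s baseline, compound was pin-added and calcium flux read kinetically for 180 s; calcium rises flagged agonists.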
D3 arrestin ag: confirmation of human D3 dopamine receptor agonists, beta-arrestin. Potency, µM (top dose mostly 76.9 µM), for inactives: top-dose activation, hits mostly activators. shares compounds with D2 ag-2. DiscoveRx D3 beta-arrestin cells, luminescence, 90 min. actives 4% (n = 2,300);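 note: potency is the fitted concentration of half-maximal effect; 100% = dopamine control response; nearly all actives have a fitted effect of over 70% in size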
Target sequence (P35462 whole entry, looked up): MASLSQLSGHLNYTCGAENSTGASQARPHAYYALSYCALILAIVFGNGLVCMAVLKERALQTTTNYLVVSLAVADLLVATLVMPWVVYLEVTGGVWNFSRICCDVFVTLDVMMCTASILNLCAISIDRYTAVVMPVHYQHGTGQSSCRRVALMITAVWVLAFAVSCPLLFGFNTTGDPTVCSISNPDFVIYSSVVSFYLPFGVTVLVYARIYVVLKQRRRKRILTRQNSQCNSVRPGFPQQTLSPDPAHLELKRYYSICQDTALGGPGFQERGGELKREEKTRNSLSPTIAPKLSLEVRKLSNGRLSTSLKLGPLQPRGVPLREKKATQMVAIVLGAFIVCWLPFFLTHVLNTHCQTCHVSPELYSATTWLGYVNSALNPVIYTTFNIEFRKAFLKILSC
D2 ag-3: D2 receptor agonism, beta-arrestin counterscreen; shares compounds with D2 ag-2; DiscoveRx PathHunter D2 beta-arrestin, luminescence, 90 min; response scale: percent relative to full dopamine signal; Potency, µM (doses to about 76.9 µM), for the others: at the top dose activation, hits mostly activators; actives 5.9% (n = 2,300); AID 720507; note: potency is the fitted concentration of half-maximal effect; % of control where 0% means no effect; nearly all actives have a fitted effect of over 70% in size
Numbers without * were called inactive. Only some compounds are listed: those with a hit (about 2.4% of all), similar ones and a draw of the others. Unless noted, calls come from the whole dose curve; as a rule, active = well fitted activation curve with a large enough effect; inconclusive = small, poorly fitted or top-dose-only effect; inactive = flat fitted curve, though single readings scatter.

For O=C(NC1CCCC1)c1ccc2c(c1)N(Cc1ccc(C(F)(F)F)cc1)C(=O)c1ccccc1S2 the results were D2 PAM-2 -5 and D2 ag-2 0.
Screening CCN(CC)c1ccc(NC(=O)c2cccn2-c2nnc(N3CCCCC3)s2)c(C)c1 returned D2 PAM-2 -7 and D2 ag-2 10.
`CCOC(=O)C1CCN(Cc2ccc(OC)cc2OC)CC1` gave D2 ag-1 0, D2 PAM-1 -15, D2 antag 23, D2 PAM-2 12 and D2 ag-2 -1.
COc1cccc(N2CC(NC(=O)CCCc3ccccc3)CC2=O)c1 (configuration not stated) was read as D2 PAM-2 2 and D2 ag-2 -1.
Screening COc1ccc(-n2c(CN3CCN(c4ccccc4)CC3)nc3ccc([N+](=O)[O-])cc3c2=O)c(OC)c1 returned D2 ag-1 7, D2 PAM-1 -13, D2 antag 13, D2 PAM-2 3 and D2 ag-2 18.
`COc1ccc(-c2onc(C)c2C)cc1S(=O)(=O)Nc1cc(Cl)ccc1C` gave D2 PAM-2 1 and D2 ag-2 0.
For CC(C)/C=C/CN1CCC(Oc2ccc(C(=O)N3CCCC3)cc2)CC1 the results were D3 arrestin ag -7% and D2 ag-3 0%.
COC(=O)c1ccc(-n2c(/C=C\c3cccc(Br)c3)nc3ccccc3c2=O)cc1 was read as D2 PAM-2 2 and D2 ag-2 0.
For Cc1cc(=O)[nH]c2c(C)cc(S(=O)(=O)NCc3ccccc3)cc12 the results were D2 ag-1 4, D2 PAM-1 9, D2 antag 5, D2 PAM-2 -5, D2 ag-2 36*, D3 arrestin ag -2% and D2 ag-3 -2%.
COc1ccc(C(=O)Nc2cccc(OC(=O)c3ccco3)c2)cc1 was read as D2 ag-1 -2, D2 PAM-1 -4, D2 antag -2, D2 PAM-2 1 and D2 ag-2 -2.
For CC1=Nc2ccccc2/C1=C/c1sc(=N)n(-c2nccs2)c1O the results were D2 ag-1 -3, D2 PAM-1 -27, D2 antag -12, D2 PAM-2 -4, D2 ag-2 10, D3 arrestin ag -16% and D2 ag-3 -10%.
`Cc1ccc(S(=O)(=O)N2CCCC2CNC(=O)C(=O)NC2CC2)cc1` (configuration not stated) gave D2 ag-1 1, D2 PAM-1 2, D2 antag 7, D2 PAM-2 -11, D2 ag-2 34*, D3 arrestin ag 1% and D2 ag-3 -2%.
`O=C(NCc1ccccc1Cl)c1ccc(CSc2nc3ccncc3[nH]2)cc1` gave D2 ag-1 2, D2 PAM-1 2, D2 antag -9, D2 PAM-2 28 and D2 ag-2 -1.
`O=C(c1ccco1)N1CCN(Cc2ccccc2Br)CC1` gave D2 ag-1 inconclusive, D2 PAM-1 inconclusive, D2 antag 78*, D2 PAM-2 -31, D2 ag-2 76*, D3 arrestin ag inconclusive and D2 ag-3 50µM*.
Screening Oc1ccc(Br)cc1C=Nc1ccc2c3c(cccc13)CC2 returned D2 ag-1 -10, D2 PAM-1 -28, D2 antag 15, D2 PAM-2 3, D2 ag-2 8, D3 arrestin ag -2% and D2 ag-3 -12%.
`Cc1ccc(NC(=O)Cc2ccc(-n3c(C)nc4cccnc43)cc2)c(Cl)c1` gave D2 PAM-2 6 and D2 ag-2 0.
For COc1ccc(C2C(C(=O)Nc3ccccc3)=C(C)Nc3c(C(=O)Nc4ccccc4)cnn32)cc1 (configuration not stated) the results were D2 PAM-2 6 and D2 ag-2 1.
Screening O=C(Nc1ccnn1C1CCN(CCCc2ccccc2)CC1)c1ccccc1 returned D2 ag-1 -1, D2 PAM-1 -7, D2 antag 44*, D2 PAM-2 -15, D2 ag-2 17, D3 arrestin ag -4% and D2 ag-3 5%.
For Cc1ccc(NC(=O)CCC(=O)N2CCSc3ccccc32)cc1 the results were D2 PAM-2 -3 and D2 ag-2 0.
For O=C(CNc1cccc([N+](=O)[O-])c1)NCCCc1ccccc1 the results were D2 ag-1 -4, D2 PAM-1 -6, D2 antag 11, D2 PAM-2 -11 and D2 ag-2 0.
CC(CCc1ccccc1)NCc1cccc2ccccc12 (configuration not stated) was read as D2 ag-1 2, D2 PAM-1 -78, D2 antag 32*, D2 PAM-2 -27, D2 ag-2 57*, D3 arrestin ag 16% and D2 ag-3 14%.
CCOc1cccc(C(=O)Nc2ccc3oc(-c4ccncc4)nc3c2)c1 was read as D2 PAM-2 -6 and D2 ag-2 -1.
CCC(=O)Nc1nc2c(OC)ccc(OC)c2s1 was read as D2 ag-1 -2, D2 PAM-1 -2, D2 antag -9, D2 PAM-2 -1 and D2 ag-2 0.
Screening O=C(CN1CCN(c2ncccn2)CC1)Nc1ccccc1-n1cccc1 returned D2 ag-1 5, D2 PAM-1 -12, D2 antag -21, D2 PAM-2 -12, D2 ag-2 38*, D3 arrestin ag 1% and D2 ag-3 16%.
Screening Cc1cc2oc(=O)cc(CN3CCCCC3C)c2cc1Cl (configuration not stated) returned D2 ag-1 -5, D2 PAM-1 3, D2 antag 4, D2 PAM-2 -4 and D2 ag-2 -1.
Cc1ccccc1NC(=O)CSc1cn(CC(=O)N2CCCCCC2)c2ccccc12 was read as D2 PAM-2 -1 and D2 ag-2 -1.
For CCOC(=O)c1ccc(NC(=O)CN2CCN(C(=O)c3ccco3)CC2)cc1 the results were D2 ag-1 inconclusive, D2 PAM-1 21, D2 antag 67*, D2 PAM-2 -6, D2 ag-2 80*, D3 arrestin ag 22µM* and D2 ag-3 inconclusive.
